The text below walks through data of PubChem BioAssay (Tox21).

Where “and” joins values, the source holds several entries; their conditions need not be identical. Equal values may be shown once. Inconclusive results are not listed. A structure can be active in one record and inactive in another. Calls of active or inactive are those of the source. Unless noted, calls follow the shape of the dose curve; as a rule, active = well fitted curve in the direction sought with a large enough effect in the repeat runs; inconclusive = weak or mixed curves; inactive = no such curve, though single readings can be large; an effect the other way counts as inactive or inconclusive.

Test [1] can be described thus: qHTS assay to identify small molecule antagonists of the estrogen related receptor (ERR) signaling pathway from Tox21 library - cell viability counter screen (AID 1224834). Also: nearly all actives have a fitted effect of over 30% in size. Also: potency is read from the fitted curve at half-maximal effect. Put shortly:
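Cytotoxicity of test substances is gauged in the same ERR cells used for the antagonist screen, after 17.5 h of compound treatment at 37 C, by CellTiter-Fluor fluorescence measured after 30 min.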

For test [2], the target named is Luciferin 4-monooxygenase (Photinus pyralis) (UniProt P08659). The experiment in a line: qHTS assay to identify small molecule inhibitors of firefly luciferase (AID 1224835). Also: nearly all actives have a fitted effect of over 25% in size. Put shortly:
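Inhibition of purified Photinus luciferase is measured by luminescence. Substrate levels (D-luciferin, ATP) sit at their KM values. Each compound is tested in a concentration series.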
On the technique in general: Quantitative high-throughput screening tests each substance at several concentrations.

A short description of test [3]: qHTS assay to identify small molecule agonists of the constitutive androstane receptor (CAR) signaling pathway - cell viability counter screen (AID 1224836). Also: nearly all actives have a fitted effect of over 45% in size. Put shortly:
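Using CellTiter-Fluor, viability of HepG2 cells harbouring hCAR and CYP2B6-2.2kb was measured following 23 h incubation with a 15-concentration compound series plus PK11195 (0.75 uM final).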

Test [4] can be described thus: qHTS assay to identify small molecule antagonists of the constitutive androstane receptor (CAR) signaling pathway - cell viability counter screen (AID 1224837). Also: nearly all actives have a fitted effect of over 45% in size. The procedure, abridged:
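Multiplexed cytotoxicity read-out for the CAR antagonist screen: double-stable HepG2-CYP2B6-hCAR cells co-treated with 50 nM CITCO (final) and compound over 15 concentrations, incubated 23 hr, then assessed by CellTiter-Fluor fluorescence.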

Test [5] deals with Nuclear receptor subfamily 1 group I member 3 (Homo sapiens) (UniProt Q14994). The experiment in a line: qHTS assay to identify small molecule antagonists of the constitutive androstane receptor (CAR) signaling pathway (AID 1224838). Also: nearly all actives have a fitted effect of over 40% in size. Also: potency is read from the fitted curve at half-maximal effect. The procedure, abridged:
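Compounds were titrated across 15 concentrations onto HepG2 cells double-stably expressing hCAR and a CYP2B6-2.2kb reporter, together with 50 nM CITCO (final). After 24 h at 37 C, luciferase activity was measured by luminescence.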

For test [6] the target is unchanged. The experiment in a line: qHTS assay to identify small molecule agonists of the constitutive androstane receptor (CAR) signaling pathway (AID 1224839). Also: nearly all actives have a fitted effect of over 15% in size. Also: potency is read from the fitted curve at half-maximal effect.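 As to activation: HepG2 cells stably carrying human CAR and a CYP2B6 luciferase reporter.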 The procedure, abridged:
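Double-stable HepG2 cells (hCAR, CYP2B6-2.2kb) seeded 4 h before compound addition. Exposure 24 h with 0.75 uM PK11195 final. Luciferase detected by ONE-Glo.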

Test [7] can be described thus: qHTS assay to identify small molecule antagonists of the estrogen related receptor signaling pathway with the pleiotropic PPARgamma coactivator (PGC) from Tox21 10K library - cell viability counter screen (AID 1224840; active = well fitted cell-killing curve with a large enough effect in the repeat runs, not every such curve was filed as active; also: nearly all actives have a fitted effect of over 40% in size). Put shortly: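 Step one, plate 2,000 PGC/ERR cells per well; step two, incubate 6 h at 37 C/5% CO2; step three, pin-transfer compounds; step four, incubate 17.5 h; step five, add CellTiter-Fluor and read fluorescence after 30 min.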

Test [8] has as its target Thyrotropin receptor (Homo sapiens) (UniProt P16473). The experiment in a line: qHTS assay to identify small molecule agonists of the thyroid stimulating hormone receptor (TSHR) signaling pathway (AID 1224843; calls by dose curve; also: nearly all actives have a fitted effect of over 45% in size; also: potency is read from the fitted curve at half-maximal effect). The procedure, abridged:
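Screening of the Tox21 10K collection used HEK293 cells engineered with TSHR at 800 cells per well. After a 30-min room-temperature compound exposure, HTRF cAMP reagents were added and fluorescence recorded 1 h later.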

Test [9] in a line: qHTS assay to identify small molecule agonists of the hypoxia (HIF-1) signaling pathway - cell viability counter screen (AID 1224844; calls by dose curve; also: nearly all actives have a fitted effect of over 50% in size). The procedure, abridged: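 Tox21 10K compounds were added to HRE-bla ME-180 cells (0.5% dialyzed FBS) and incubated 17 hrs at 37C; ATP-based CellTiter-Glo luminescence then reported cell viability in the same wells.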
The nature of test [10]: qHTS assay to identify small molecule agonists of H2AX (AID 1224845; active = well fitted activation curve with a large enough effect in the signal ratio in the repeat runs, not every such curve was filed as active; the % refers to the signal ratio). The procedure, abridged:
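Phospho-H2AX Ser139 measured by HTRF (ex 320 nm; em 665 and 620 nm) after 24 hr antibody incubation. Compounds, 15 concentrations, 0.76% DMSO, were applied to CHO-K1 cells for 3hr at 37C before lysis.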

Test [11] in a line: qHTS assay to identify small molecule agonists of the hypoxia (HIF-1) signaling pathway (AID 1224846; active = well fitted activation curve with a large enough effect in the signal ratio in the repeat runs, not every such curve was filed as active; the % refers to the signal ratio). Put shortly:
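Steps: seed ME-180 HRE-bla cells (2,000/well, 0.5% dialyzed FBS); incubate 5 hrs at 37C; pin-transfer compounds or DMSO; incubate 17 hrs; add LiveBLAzer B/G substrate CCF4-AM; measure reporter activation by FRET.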

Test [12] can be described thus: qHTS RealTime-Glo MT Cell Viability Assay in HepG2 cells - 24 hour (AID 1224867). Also: nearly all actives have a fitted effect of over 50% in size. Also: potency is read from the fitted curve at half-maximal effect. The procedure, abridged:
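HepG2 cells (600/well) were dispensed with RealTime-Glo reagents, incubated 5 h at 37 °C, then treated with compounds in DMSO for up to 40 h. Nonlytic NanoLuc luminescence reflecting viable cells was read at each stated time point.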

A short description of test [13]: qHTS RealTime-Glo MT Cell Viability Assay in HEK293 cells - 32 hour (AID 1224868). Also: nearly all actives have a fitted effect of over 50% in size. Also: potency is read from the fitted curve at half-maximal effect. The procedure, abridged: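 HEK293 cells seeded with NanoLuc/prosubstrate reagent, rested 5 h at 37 C, then dosed and kept at 37 C up to 40 h. Nonlytic real-time luminescence from viable cells read at 0, 8, 16, 24, 32 and 40 h.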
Test [14] in a line: A CellTox Green Cytotoxicity Assay to monitor cytotoxicity in HEK293 cells - 0 hour (AID 1224869). Also: nearly all actives have a fitted effect of over 50% in size. The procedure, abridged:
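Cytotoxicity was tracked continuously in HEK293 cells by a DNA-binding dye excluded from viable cells. Compounds were transferred in DMSO 5 h after seeding; fluorescence was recorded at intervals up to 40 h.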

Test [15] in a line: qHTS assay to identify small molecule agonists of H2AX - cell viability counter screen (AID 1224847; calls by dose curve; also: top concentration of the series differs between compounds; nearly all actives have a fitted effect of over 30% in size). The procedure, abridged:
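Quantitative HTS viability measurement: CHO-K1 wild-type cells in serum (10% FBS) medium, short 3 hr drug exposure at 37C with 0.76% DMSO, CellTiter-Glo luminescent detection.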

Test [16] is described as follows: qHTS assay to identify small molecule antagonists of the estrogen related receptor signaling pathway with the pleiotropic PPARgamma coactivator (PGC) from Tox21 10K library (AID 1224841; call rule not given here). Put shortly:
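Antagonism in this quantitative HTS is taken from loss of luciferase signal in PGC/ERR cells. Cells (2,000/well) are treated with compounds in DMSO after a 6 h settling period and read by One-Glo luminescence after 18 h.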

A short description of test [17]: qHTS assay to identify small molecule agonists of the estrogen related receptor signaling pathway with the pleiotropic PPARgamma coactivator (PGC) from Tox21 10K library (AID 1224842). Also: nearly all actives have a fitted effect of over 15% in size. Put shortly: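 Luminescence from One-Glo (30 min, room temperature) measured after PGC/ERR cells had 18 h at 37 C with pinned compound (23 nL in DMSO). Cells had been seeded at 2,000 per well and pre-incubated 6 h.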

Test [18] is described as follows: qHTS assay to identify small molecule antagonists of the estrogen related receptor (ERR) signaling pathway from Tox21 library (AID 1224848). Also: nearly all actives have a fitted effect of over 50% in size. Put shortly:
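Antagonist-mode screen of the Tox21 10K library in an NTP-provided ERR reporter cell line; 18 h compound exposure at 37 C, luminescence measured with ONE-Glo.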

A short description of test [19]: qHTS assay to identify small molecule agonists of the estrogen related receptor (ERR) signaling pathway from Tox21 library (AID 1224849; calls by dose curve; also: nearly all actives have a fitted effect of over 15% in size). Conditions: ERR reporter cell line, ONE-Glo luciferase, 18 h. The procedure, abridged:
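Agonist signal is luciferase luminescence from an ERR reporter cell line treated 18 h at 37 C with DMSO-dissolved compounds, read 30 min after ONE-Glo addition at room temperature.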
% is scaled to controls: 0 for no effect and ±100 for the full control effect.

Luciferin 4-monooxygenase (Photinus pyralis), sequence (P08659 whole entry, looked up): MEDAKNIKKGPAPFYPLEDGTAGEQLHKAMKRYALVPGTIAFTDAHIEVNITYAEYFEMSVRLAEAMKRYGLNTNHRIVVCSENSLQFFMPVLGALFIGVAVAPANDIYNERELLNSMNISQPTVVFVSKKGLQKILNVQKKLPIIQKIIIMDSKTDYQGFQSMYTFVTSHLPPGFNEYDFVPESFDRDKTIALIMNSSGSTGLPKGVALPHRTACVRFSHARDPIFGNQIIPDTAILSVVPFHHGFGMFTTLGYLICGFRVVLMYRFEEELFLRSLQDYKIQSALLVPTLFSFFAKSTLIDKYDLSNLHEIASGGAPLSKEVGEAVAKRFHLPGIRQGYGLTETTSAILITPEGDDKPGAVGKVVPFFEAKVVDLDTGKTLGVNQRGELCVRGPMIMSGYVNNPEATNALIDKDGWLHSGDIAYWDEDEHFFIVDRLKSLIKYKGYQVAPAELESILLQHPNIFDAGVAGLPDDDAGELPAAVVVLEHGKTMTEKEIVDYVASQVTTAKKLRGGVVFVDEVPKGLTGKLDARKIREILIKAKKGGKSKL
Nuclear receptor subfamily 1 group I member 3 (Homo sapiens), sequence (Q14994 whole entry, looked up): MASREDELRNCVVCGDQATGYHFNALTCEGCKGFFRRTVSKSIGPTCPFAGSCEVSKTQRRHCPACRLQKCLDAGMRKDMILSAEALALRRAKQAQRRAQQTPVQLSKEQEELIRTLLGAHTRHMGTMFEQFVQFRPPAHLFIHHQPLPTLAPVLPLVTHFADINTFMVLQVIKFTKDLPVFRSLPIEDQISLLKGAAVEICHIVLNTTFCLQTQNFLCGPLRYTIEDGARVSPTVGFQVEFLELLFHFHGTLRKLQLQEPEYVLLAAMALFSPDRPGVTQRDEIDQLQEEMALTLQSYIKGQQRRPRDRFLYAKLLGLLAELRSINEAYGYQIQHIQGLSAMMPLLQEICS
Thyrotropin receptor (Homo sapiens), sequence (P16473 whole entry, looked up): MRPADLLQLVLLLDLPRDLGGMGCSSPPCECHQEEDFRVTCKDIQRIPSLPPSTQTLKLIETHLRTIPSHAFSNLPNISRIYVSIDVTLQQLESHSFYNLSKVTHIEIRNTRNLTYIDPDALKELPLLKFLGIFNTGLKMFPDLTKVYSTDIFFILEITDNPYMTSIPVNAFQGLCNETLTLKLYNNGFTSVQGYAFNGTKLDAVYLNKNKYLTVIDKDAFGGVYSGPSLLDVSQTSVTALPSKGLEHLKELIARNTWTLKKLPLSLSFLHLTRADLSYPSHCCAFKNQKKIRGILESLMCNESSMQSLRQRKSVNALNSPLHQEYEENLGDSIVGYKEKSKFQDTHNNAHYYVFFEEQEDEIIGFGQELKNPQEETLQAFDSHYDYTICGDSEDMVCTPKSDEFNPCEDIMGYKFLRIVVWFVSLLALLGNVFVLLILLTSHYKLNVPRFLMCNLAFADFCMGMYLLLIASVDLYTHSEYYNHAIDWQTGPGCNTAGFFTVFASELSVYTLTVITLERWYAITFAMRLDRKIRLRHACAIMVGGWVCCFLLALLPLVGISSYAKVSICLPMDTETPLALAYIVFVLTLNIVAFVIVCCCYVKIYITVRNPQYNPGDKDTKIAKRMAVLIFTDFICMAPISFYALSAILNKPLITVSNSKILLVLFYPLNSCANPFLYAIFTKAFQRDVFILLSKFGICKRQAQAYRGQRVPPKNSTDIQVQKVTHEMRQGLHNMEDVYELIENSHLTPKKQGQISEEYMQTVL

In the case of `CCOP(O)OCC`, the Potency result in [1], in test [2], in test [3], in test [4], in [5] and in test [6] was “inactive” throughout. Also, the Potency result in [7], in [8], in test [9], in test [10], in test [12] and in test [13] was “inactive” throughout. Further, the Potency result in test [14] was “inactive”. In [11], the call was inactive.

On to `Brc1ccccc1`, for which the Potency result in [1], in test [2], in [3], in test [4], in test [5] and in test [6] was “inactive” in each case. For the same molecule, the Potency entry in test [7], in [8], in test [9], in test [10], in [15] and in test [12] was “inactive” in each case. Besides, the Potency result in [13] and in [14] was “inactive” in each case. In addition, the outcome in test [11] was inactive.

Turning to `CCCN(CCCl)c1c([N+](=O)[O-])cc(C(F)(F)F)cc1[N+](=O)[O-]`, the Potency result in test [1], in [2], in [3], in test [4], in [5] and in [7] was “inactive” in each case. Besides, the Potency entry in test [16], in [17], in [9], in [10], in test [18] and in [12] was “inactive” each time. Besides, the Potency result in [13] and in test [14] was “inactive” throughout. For the same molecule, in test [8], the Potency was 1.93 µM (active). Further, the molecule was called inactive in test [11]. Further, the activity change, positive = activation in [19] (at 92.4 µM (top of the series) unless noted) is -4.52% (inactive).

As to `CCC(Br)(CC)C(=O)NC(N)=O`, the Potency result in test [1], in test [2], in [3], in [4], in [5] and in test [6] was “inactive” each time. The Potency result in [7], in [8], in test [9], in test [10], in test [15] and in test [12] was “inactive” each time. Besides, the Potency entry in test [13] and in [14] was “inactive” throughout. In [11], the result was inactive.

On to `CCOC(=O)CBr`, for which the Potency result in [1], in test [2], in [3], in test [4], in test [5] and in test [6] was “inactive” each time. In addition, the Potency entry in test [7], in [8], in test [10], in test [15], in [12] and in [14] was “inactive” in each case. In addition, the molecule was classed as inactive in [11].

Take `CCOP(=S)(OCC)Oc1cc(Cl)c(Br)cc1Cl`: the Potency entry in test [1], in test [2], in test [3], in [4], in [5] and in test [7] was “inactive” in each case. The Potency entry in test [9], in test [12] and in test [13] was “inactive” in each case. In [6], the Potency is 21.7 µM (active). Moreover, in [11], the molecule was classed as inactive.

As for `NC(=O)C(Cl)(Cl)Cl`, the Potency entry in test [1], in [2], in test [3], in [4], in test [5] and in test [6] was “inactive” throughout. Also, the Potency entry in test [7], in [8], in test [9], in [10], in [15] and in [12] was “inactive” in each case. Also, the Potency entry in [13] was “inactive”. In addition, in test [11], the result was inactive.

On to `O=C(CCl)c1ccc(Cl)cc1Cl`, for which the Potency result was “inactive and 21.1 µM (active)” in test [1]; 13.3 µM (active) in test [5]; “inactive and 19 µM (active)” in [12]; 3.01 µM (active) in test [13]. The Potency result in [2], in test [3], in test [4], in test [6], in test [7] and in test [17] was “inactive” in each case. The Potency entry in test [8], in [18] and in [14] was “inactive” each time. Further, the call in test [11] was inactive. In addition, the activity change, positive = activation in [19] (at 42.5 µM (top of the series)) is -19% (inactive); in test [19] (at 92.4 µM (top of the series)), -9.77% (inactive).

As to `COC(N)=O`, the Potency result in test [1], in test [2], in test [3], in [4], in test [5] and in [6] was “inactive” in each case. Besides, the Potency entry in [7], in [10], in test [15], in [12], in test [13] and in [14] was “inactive” throughout. The molecule was classed as inactive in test [11].
